Data on 14 compounds can be found in PubChem BioAssay (NCI).

Some test systems named below: HCT-15 colon; HT29 colon; SNB-75 CNS; SNB-19 CNS; U251 CNS; PC-3 prostate; SK-MEL-5 melanoma; UACC-62 melanoma; LOX IMVI melanoma; SK-MEL-28 melanoma.
What all share (assay): NCI-60 one-dose screen, 48 h (100 = growth as untreated, 0 = no growth, -100 = all killed)
What all share (conditions): 10 µM unless noted

The structures appear in SMILES notation. The panel holds about 83,000 compounds, 20% with a hit somewhere; the sample as a whole holds those more often.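 96-well plates, one dose, 48 hours. Percent growth reported; active if below 10.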 Values without a mark were called inactive. Activity calls are given as the source filed them.

With `O=C(Nc1ccc(-n2ccc3c(NC(=O)c4ccccc4)ncnc32)cc1)Nc1cccc(Cl)c1Cl`, the growth in the test on HCT-15 colon was 9.38% (active); in the test on HT29 colon, -40.2% (active); with SNB-75 CNS, 3.19% (active); in the test with SNB-19 CNS, -3.36% (active); in the test on U251 CNS it was -80% (active); with PC-3 prostate, -57.5% (active). Besides, the growth with SK-MEL-5 melanoma was 14.9%; with UACC-62 melanoma, 33.4%; in the test on LOX IMVI melanoma it was -23.9% (active); in the test on SK-MEL-28 melanoma it was -24.2% (active).

On to `O=C1CCC(=O)N1C1CCCCC1`, for which the growth was 112% in the test on HCT-15 colon; 112% with HT29 colon; 88.5% in the test with SNB-75 CNS; 99.9% in the test with SNB-19 CNS; 107% in the test on U251 CNS; 99.8% with PC-3 prostate. Moreover, the growth was 96.8% in the test with SK-MEL-5 melanoma, 97.7% with UACC-62 melanoma, 98.4% in the test on LOX IMVI melanoma and 108% in the test with SK-MEL-28 melanoma.

For the compound `COc1ccc(NC(=O)COCCOCCNC[C@@H]2C(=O)O[C@H]3[C@H]2CC/C(COC(=O)OC/C2=C/CC[C@@]4(C)O[C@H]4[C@H]4OC(=O)[C@@H](CN(C)C)[C@@H]4CC2)=C\CC[C@@]2(C)O[C@@H]32)c(O)c1C(N)=O`, the growth with HCT-15 colon was 17.1%; in the test on HT29 colon it was 14%; in the test on SNB-75 CNS, 84.1%; with SNB-19 CNS, 94.1%; in the test on U251 CNS, 80.8%; in the test on PC-3 prostate, 80.2%. Moreover, the growth is 85.7% in the test on SK-MEL-5 melanoma, 43% with UACC-62 melanoma, 35.1% in the test on LOX IMVI melanoma and -6.54% (active) with SK-MEL-28 melanoma.

Take `COc1ccccc1NC(=O)COc1ccc(/C=C2/Oc3cc4occc4c(OC)c3C2=O)cc1OC`: the growth with HCT-15 colon is 104%; in the test with HT29 colon it was 113%; in the test with SNB-75 CNS it was 114%; with SNB-19 CNS, 105%; with U251 CNS, 102%; in the test on PC-3 prostate, 92.2%. Besides, the growth with SK-MEL-5 melanoma is 86.3%; with UACC-62 melanoma, 91.6%; in the test with LOX IMVI melanoma it was 98.8%; in the test with SK-MEL-28 melanoma, 111%.

Regarding `CCCCCCCCCCCCCCCCCCNCc1ccc(Cl)cc1`, the growth was -87.1% (active) in the test on HCT-15 colon; -94.7% (active) in the test with HT29 colon; -60.9% (active) in the test on SNB-75 CNS; -67.6% (active) in the test with SNB-19 CNS; -84.8% (active) in the test with U251 CNS; -89.3% (active) in the test on PC-3 prostate. In addition, the growth with SK-MEL-5 melanoma was 11.8%; in the test with UACC-62 melanoma, -46.7% (active); in the test with LOX IMVI melanoma, -74.6% (active); in the test with SK-MEL-28 melanoma it was 27.2%.

`Nc1nc(=S)ss1`: the growth is 91.8% in the test on HCT-15 colon; 105% in the test on HT29 colon; 89.3% in the test with SNB-75 CNS; 103% in the test with SNB-19 CNS; 107% in the test with U251 CNS; 90.7% in the test with PC-3 prostate. The growth with SK-MEL-5 melanoma is 110%; in the test on UACC-62 melanoma, 95.4%; in the test on LOX IMVI melanoma, 103%; with SK-MEL-28 melanoma it was 113%.

Consider `CCOC(=O)NNc1nncc2ccccc12`, for which the growth in the test on HCT-15 colon was 101%; in the test on HT29 colon, 104%; with SNB-75 CNS, 120%; in the test with SNB-19 CNS, 99.2%; in the test on U251 CNS, 97.2%; with PC-3 prostate, 97.7%. For the same compound, the growth is 105% with SK-MEL-5 melanoma, 101% in the test with UACC-62 melanoma, 90.8% in the test on LOX IMVI melanoma and 122% with SK-MEL-28 melanoma.

Take `O=C(Nc1cccc([N+](=O)[O-])c1)c1ccc2ccccc2c1O`: the growth in the test on HCT-15 colon was 66%; in the test with HT29 colon, 93.9%; in the test on SNB-75 CNS, 97.4%; with SNB-19 CNS, 67.6%; in the test on U251 CNS, 49.4%; in the test on PC-3 prostate, 51.9%. Further, the growth in the test on SK-MEL-5 melanoma is 19.5%; with UACC-62 melanoma, 20.4%; in the test with LOX IMVI melanoma it was 63.3%; with SK-MEL-28 melanoma it was 93.2%.

Take `Nc1nc2ccc(CNc3ccc(C(=O)NC(CC(=O)O)C(=O)O)cc3)cc2c(=O)[nH]1` (stereo not given): the growth was 39.8% in the test on HCT-15 colon; 18.6% with HT29 colon; 70.4% in the test with SNB-75 CNS; 62.6% in the test with SNB-19 CNS; 49.5% in the test on U251 CNS; 33.1% in the test with PC-3 prostate. In addition, the growth with SK-MEL-5 melanoma was 30%; with UACC-62 melanoma, 31.6%; in the test on LOX IMVI melanoma, 19.5%; in the test on SK-MEL-28 melanoma it was 106%.

With `O=C(/C=C/c1ccco1)c1cccc(Nc2nc(Nc3ccccc3)nc(Nc3ccccc3)n2)c1`, the growth in the test with HCT-15 colon was 72%; in the test on HT29 colon, 79.1%; in the test on SNB-75 CNS it was 60.2%; in the test on SNB-19 CNS, 92.4%; with U251 CNS it was 77.1%; with PC-3 prostate, 66.4%. In addition, the growth was 81.2% in the test on SK-MEL-5 melanoma, 80.3% in the test on UACC-62 melanoma, 83.5% in the test on LOX IMVI melanoma and 95% in the test on SK-MEL-28 melanoma.

In the case of `OCCOCC(F)(F)F`, the growth in the test with HCT-15 colon was 108%; in the test on HT29 colon it was 105%; with SNB-75 CNS, 88.3%; with SNB-19 CNS, 117%; in the test with U251 CNS, 105%; in the test on PC-3 prostate, 97.8%. Further, the growth in the test with SK-MEL-5 melanoma was 107%; with UACC-62 melanoma it was 113%; in the test with LOX IMVI melanoma, 112%; with SK-MEL-28 melanoma, 98.5%.

For the compound `c1coc(CSc2ncnc3nc[nH]c23)c1`, the growth in the test with HCT-15 colon was 101%; in the test on HT29 colon, 110%; with SNB-75 CNS it was 95.1%; with SNB-19 CNS, 86.2%; with U251 CNS it was 102%; with PC-3 prostate, 90.1%. The growth in the test with SK-MEL-5 melanoma was 109%; in the test with UACC-62 melanoma, 98.3%; in the test with LOX IMVI melanoma, 89.2%; in the test with SK-MEL-28 melanoma, 108%.

Regarding `C=C1c2c(Cl)ccc(O)c2C(O)=C2C(=O)[C@]3(O)C(O)=C(C(N)=O)C(=O)[C@@H](N(C)C)[C@@H]3[C@@H](O)[C@H]12`, the growth is 13.7% in the test with HCT-15 colon; 10.9% in the test on HT29 colon; 0.44% (active) with SNB-75 CNS; 20.9% with SNB-19 CNS; 4.36% (active) in the test on U251 CNS; -8.47% (active) in the test with PC-3 prostate. Moreover, the growth was 20.4% with SK-MEL-5 melanoma, 7.11% (active) in the test on UACC-62 melanoma, 0.768% (active) in the test with LOX IMVI melanoma and 25.8% in the test with SK-MEL-28 melanoma.

As for `COc1ccc(NC(=O)Nc2ccc(-c3ccc(OC)c(OC)c3)nc2C)cc1`, the growth with HCT-15 colon is 91.8%; with HT29 colon, 68.8%; in the test on SNB-75 CNS, 47.5%; in the test with SNB-19 CNS, 71.5%; in the test on U251 CNS, 22.1%; in the test on PC-3 prostate, 81.4%. Also, the growth in the test with SK-MEL-5 melanoma was 23%; in the test with UACC-62 melanoma it was 59.9%; in the test on LOX IMVI melanoma it was 88.8%; in the test with SK-MEL-28 melanoma it was 86.8%.
